Test results reported in the supplement of paper PMC6089552.
Out of some 3,200 compounds screened, about 300 (9.4%) showed activity. The sample holds actives, similar compounds and a random draw of the others, so the mix is not that of the screen.

Tested on: A673/TR/shEF
Experiment: cell viability (LOESS-normalised, relative to median of negative controls) (log2 ratio); higher = more viable cells (less compound effect), active = hit call of the paper (over 3 MAD below the median)
Conditions: treatment time: 72 h
How it was run: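 A673/TR/shEF Ewing sarcoma cells were plated at 1,500 per well in 384-well plates and cultured with or without doxycycline, added 24 h before compounds, to induce EWS-FLI1 shRNA knockdown. Library compounds at two or more concentrations, alongside DMSO controls, were applied for three days. Cell viability was measured by CellTiter-Glo luminescence on an Envision reader. Readings were LOESS-corrected per plate, divided by the median of negative controls and log2-transformed, and hits were wells lying at least three median absolute deviations from the median of all screened wells.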

[1] = 0.25 µM, library screen: screen1, EWS-FLI1 expression: high (no doxycycline)
[2] = 0.25 µM, library screen: screen1, EWS-FLI1 expression: low (doxycycline-induced shRNA knockdown)
[3] = 0.25 µM, library screen: screen2, EWS-FLI1 expression: high (no doxycycline)
[4] = 0.25 µM, library screen: screen2, EWS-FLI1 expression: low (doxycycline-induced shRNA knockdown)
[5] = 2.5 µM, library screen: screen1, EWS-FLI1 expression: high (no doxycycline)
[6] = 2.5 µM, library screen: screen1, EWS-FLI1 expression: low (doxycycline-induced shRNA knockdown)
[7] = 2.5 µM, library screen: screen2, EWS-FLI1 expression: high (no doxycycline)
[8] = 2.5 µM, library screen: screen2, EWS-FLI1 expression: low (doxycycline-induced shRNA knockdown)
[9] = 0.103 µM, library screen: screen3, EWS-FLI1 expression: high (no doxycycline)
[10] = 0.103 µM, library screen: screen3, EWS-FLI1 expression: low (doxycycline-induced shRNA knockdown)
[11] = 0.308 µM, library screen: screen3, EWS-FLI1 expression: high (no doxycycline)
[12] = 0.308 µM, library screen: screen3, EWS-FLI1 expression: low (doxycycline-induced shRNA knockdown)
[13] = 0.926 µM, library screen: screen3, EWS-FLI1 expression: high (no doxycycline)
[14] = 0.926 µM, library screen: screen3, EWS-FLI1 expression: low (doxycycline-induced shRNA knockdown)
[15] = 2.8 µM, library screen: screen3, EWS-FLI1 expression: high (no doxycycline)
[16] = 2.8 µM, library screen: screen3, EWS-FLI1 expression: low (doxycycline-induced shRNA knockdown)
[17] = 8.3 µM, library screen: screen3, EWS-FLI1 expression: high (no doxycycline)
[18] = 8.3 µM, library screen: screen3, EWS-FLI1 expression: low (doxycycline-induced shRNA knockdown)
[19] = 25 µM, library screen: screen3, EWS-FLI1 expression: high (no doxycycline)
[20] = 25 µM, library screen: screen3, EWS-FLI1 expression: low (doxycycline-induced shRNA knockdown)

Measured: cell viability (log2)

C/C=C/CC(C)C(O)C1C(=O)NC(CC)C(=O)N(C)CC(=O)N(C)C(CC(C)C)C(=O)NC(C(C)C)C(=O)N(C)C(CC(C)C)C(=O)NC(C)C(=O)NC(C)C(=O)N(C)C(CC(C)C)C(=O)N(C)C(CC(C)C)C(=O)N(C)C(C(C)C)C(=O)N1C (centres undefined)
inactive: [1] 0.0736 | [2] 0.0415 | [3] 0.25 | [4] 0.127 | [5] 0.0328 | [6] 0.00672 | [7] 0.11 | [8] 0.104

CC(C)(O)[C@@H]1CC[C@](C)([C@H]2[C@@H](O)C[C@@]3(C)[C@@H]4C[C@H](O[C@@H]5O[C@H](CO)[C@@H](O)[C@H](O)[C@H]5O)[C@H]5C(C)(C)[C@@H](O[C@@H]6OC[C@@H](O)[C@H](O)[C@H]6O)CC[C@@]56C[C@@]46CC[C@]23C)O1
inactive: [9] 0.0688 | [10] 0.0886 | [11] 0.0588 | [12] 0.038 | [13] 0.056 | [14] 0.105 | [15] 0.044 | [16] -0.00938 | [17] 0.0806 | [18] 0.0911 | [19] 0.0188 | [20] 0.0301

CC(=O)O[C@H]1CC[C@@]2(C)[C@@H](CC[C@@H]3[C@@H]2CC[C@]2(C)[C@@H]4[C@H](C[C@@H]32)O[C@]2(CC[C@@H](C)CO2)[C@H]4C)C1
inactive: [1] 0.0876 | [2] 0.0708 | [5] 0.176 | [6] 0.151

CC1=C(Cl)C(O)=CC(=O)C12Oc1cc(O)c(Cl)c(C)c1C2=O (centres undefined)
inactive: [1] 0.0863 | [2] 0.0945 | [5] 0.127 | [6] 0.13

CSCC[C@H](NC=O)C(=O)N[C@@H](Cc1ccccc1)C(=O)O
inactive: [1] 0.0894 | [2] 0.169 | [5] 0.0791 | [6] 0.113

C/C=C(/C)C(=O)O[C@@H]1c2c(ccc3ccc(=O)oc23)OC(C)(C)[C@@H]1OC(C)=O
inactive: [1] -0.0115 | [2] 0.00938 | [5] 0.181 | [6] 0.0803

C[C@@H]1O[C@@H](O[C@H]2[C@H](O[C@H]3CC[C@@]4(C)[C@@H](CC[C@]5(C)[C@@H]4CC=C4[C@@H]6CC(C)(C)CC[C@]6(C(=O)O)CC[C@]45C)[C@]3(C)CO)OC[C@H](O)[C@@H]2O)[C@H](O)[C@H](O)[C@H]1O
inactive: [1] 0.0421 | [2] 0.11 | [5] 0.089 | [6] 0.0617

CC(=O)N1CCN(c2nc(-c3ccccc3)c3cc(Br)ccc3n2)CC1
inactive: [1] 0.0769 | [2] 0.0692 | [5] 0.115 | [6] 0.105

COc1ccccc1/C=C/c1nc(O)c([N+](=O)[O-])c(=O)[nH]1
inactive: [1] 0.123 | [2] 0.138 | [5] 0.0902 | [6] 0.00102

CCOC(=O)c1c[nH]c2ccc(OC)cc2c1=O
inactive: [1] 0.15 | [2] 0.1 | [5] 0.112 | [6] 0.121

CC(C)[C@@H](C)/C=C/[C@@H](C)[C@H]1CC[C@H]2C3=CC=C4C[C@@H](O)CC[C@]4(C)[C@H]3CC[C@]12C
inactive: [1] 0.0837 | [2] 0.11 | [5] 0.0787 | [6] 0.0538

COc1cc(Nc2c(C#N)cnc3cc(OCCCN4CCN(C)CC4)c(OC)cc23)c(Cl)cc1Cl
active: [19] -1.59 | [20] -0.647
inactive: [9] 0.00802 | [10] 0.123 | [11] 0.0466 | [12] 0.063 | [13] 0.0151 | [14] 0.16 | [15] -0.0156 | [16] 0.139 | [17] -0.148 | [18] -0.136

COc1cc(C(=O)OCCCN2CCCN(CCCOC(=O)c3cc(OC)c(OC)c(OC)c3)CC2)cc(OC)c1OC
inactive: [3] 0.105 | [4] 0.0948 | [7] 0.199 | [8] 0.123

COc1cc2c(Oc3ccc4[nH]c(C)cc4c3F)ncnc2cc1OCCCN1CCCC1
inactive: [9] 0.0825 | [10] 0.0561 | [11] 0.034 | [12] 0.013 | [13] 0.0586 | [14] 0.0142 | [15] 0.0459 | [16] 0.0297 | [17] -0.077 | [18] 0.092 | [19] 0.0238 | [20] 0.0041

O=C(O)CSc1nnc(-c2ccc(Cl)cc2Cl)n1-c1ccccc1
inactive: [1] 0.109 | [2] 0.165 | [5] 0.15 | [6] 0.122

COc1c(C(=O)O)ccc2c1CCC(C)(C)O2
inactive: [1] 0.0873 | [2] 0.0519 | [5] 0.206 | [6] -0.0164

CCOc1ccc(C(=O)Nc2ccc(NC(=O)CC)cc2)cc1Cl
inactive: [1] 0.102 | [2] 0.0179 | [5] 0.0812 | [6] -0.0835

CCOc1ccc(C(=O)Nc2cccc(OC)c2)cc1Cl
inactive: [1] 0.0358 | [2] 0.0408 | [5] 0.151 | [6] 0.0428

CCOc1cc2ncc(C#N)c(Nc3ccc(OCc4ccccn4)c(Cl)c3)c2cc1NC(=O)/C=C/CN(C)C
inactive: [9] 0.0468 | [10] 0.0085 | [11] -0.038 | [12] -0.0155 | [13] -0.0139 | [14] -0.00326 | [15] -0.0436 | [16] -0.282 | [19] -0.035 | [20] -0.415
active: [17] -0.204 | [18] -0.529

CCOc1cc2ncc(C#N)c(Nc3ccc(F)c(Cl)c3)c2cc1NC(=O)/C=C/CN(C)C
active: [15] -0.201 | [16] -0.422 | [19] -1.43 | [20] -0.678
inactive: [9] 0.06 | [10] 0.0264 | [11] 0.0695 | [12] 0.0377 | [13] 0.0744 | [14] -0.098 | [17] -0.14 | [18] -0.477

COc1cccc(-n2c(C)c(C(C)=O)c(C(C)=O)c2C)c1
inactive: [1] -0.0313 | [2] 0.00668 | [5] 0.0772 | [6] -0.0891

COc1cc(C(=O)NC2CCCCC2)c([N+](=O)[O-])cc1OC
inactive: [1] 0.122 | [2] 0.0996 | [5] 0.157 | [6] 0.0416

CC(=O)O[C@]1(C(=O)CO)[C@H](C)C[C@H]2[C@@H]3CCC4=CC(=O)C=C[C@]4(C)[C@@]3(F)[C@@H](O)C[C@@]21C
inactive: [1] 0.0305 | [2] -0.118 | [5] 0.0736 | [6] -0.0945

COc1ccc(/C=C(/NC(=O)c2ccccc2)C(=O)N2CCCCCC2)cc1OC
inactive: [1] 0.12 | [2] 0.0586 | [5] 0.088 | [6] 0.085

CC(C(=O)O)[C@H]1CCC2C3CC=C4C[C@@H](O)CC[C@]4(C)C3CC[C@@]21C (some centres undefined)
inactive: [1] 0.0415 | [2] 0.0559 | [5] 0.0699 | [6] -0.0298

CC1(C)CC(=O)C2=C(C1)Nc1ccccc1N(C(=O)Cc1ccc(Cl)cc1)C2c1cccnc1 (centres undefined)
inactive: [1] 0.0404 | [2] 0.0353 | [5] 0.127 | [6] 0.0963

CC1=C(C(=O)Nc2ccccc2Cl)C(c2ccc(F)cc2)NC(=O)N1 (centres undefined)
inactive: [1] 0.153 | [2] 0.0871 | [5] 0.0947 | [6] -0.018

CC1(C)CC2C1CCC1(CBr)CCC3C(CC(=O)O)C(=O)OC32C1 (centres undefined)
inactive: [1] 0.146 | [2] 0.038 | [5] 0.195 | [6] 0.152

CCN(CC)CCNC(=O)c1ccc(N)cc1
inactive: [1] 0.0893 | [2] 0.128 | [3] 0.138 | [4] 0.0499 | [5] 0.121 | [6] 0.267 | [7] 0.308 | [8] 0.0657

CCN(CC)CCNC(=O)c1cc(S(C)(=O)=O)ccc1OC
inactive: [1] 0.0293 | [2] 0.172 | [3] 0.198 | [4] 0.0568 | [5] 0.105 | [6] 0.182 | [7] 0.192 | [8] 0.0888

CCN(CC)CCNC(=O)c1c(C)[nH]c(/C=C2\C(=O)Nc3ccc(F)cc32)c1C
inactive: [9] 0.0562 | [10] 0.0683 | [11] 0.0856 | [12] 0.0784 | [13] -0.0103 | [14] 0.0749 | [15] -0.00223 | [16] 0.0762 | [17] -0.0922 | [18] 0.071
active: [19] -0.697 | [20] -0.541

C[N+]1(C)C2CC(OC(=O)C(O)(c3cccs3)c3cccs3)CC1C1OC12 (centres undefined)
inactive: [9] 0.0262 | [10] 0.0758 | [11] 0.0294 | [12] 0.0213 | [13] -0.023 | [14] 0.0295 | [15] 0.0205 | [16] 0.0567 | [17] 0.0784 | [18] 0.0507 | [19] 0.1 | [20] 0.116

COC(=O)C(C(C)=O)C(C)=O
inactive: [1] 0.0323 | [2] 0.0334 | [5] 0.0258 | [6] 0.125

CC(/C=C/C=C(\C)c1cc(C(C)(C)C)cc(C(C)(C)C)c1)=C\C(=O)O
inactive: [3] 0.134 | [4] 0.0751 | [7] 0.0952 | [8] 0.134
